Measurements published in ChEMBL document CHEMBL1961873, “Compounds: GSK PKIS; Assays: Nanosyn kinase panel” (2012).

Columns and labels:
[1] = target: T1, Ephrin type-B receptor 2 (Homo sapiens) (UniProt P29323); conditions: at 1 µM
T1 sequence (whole entry): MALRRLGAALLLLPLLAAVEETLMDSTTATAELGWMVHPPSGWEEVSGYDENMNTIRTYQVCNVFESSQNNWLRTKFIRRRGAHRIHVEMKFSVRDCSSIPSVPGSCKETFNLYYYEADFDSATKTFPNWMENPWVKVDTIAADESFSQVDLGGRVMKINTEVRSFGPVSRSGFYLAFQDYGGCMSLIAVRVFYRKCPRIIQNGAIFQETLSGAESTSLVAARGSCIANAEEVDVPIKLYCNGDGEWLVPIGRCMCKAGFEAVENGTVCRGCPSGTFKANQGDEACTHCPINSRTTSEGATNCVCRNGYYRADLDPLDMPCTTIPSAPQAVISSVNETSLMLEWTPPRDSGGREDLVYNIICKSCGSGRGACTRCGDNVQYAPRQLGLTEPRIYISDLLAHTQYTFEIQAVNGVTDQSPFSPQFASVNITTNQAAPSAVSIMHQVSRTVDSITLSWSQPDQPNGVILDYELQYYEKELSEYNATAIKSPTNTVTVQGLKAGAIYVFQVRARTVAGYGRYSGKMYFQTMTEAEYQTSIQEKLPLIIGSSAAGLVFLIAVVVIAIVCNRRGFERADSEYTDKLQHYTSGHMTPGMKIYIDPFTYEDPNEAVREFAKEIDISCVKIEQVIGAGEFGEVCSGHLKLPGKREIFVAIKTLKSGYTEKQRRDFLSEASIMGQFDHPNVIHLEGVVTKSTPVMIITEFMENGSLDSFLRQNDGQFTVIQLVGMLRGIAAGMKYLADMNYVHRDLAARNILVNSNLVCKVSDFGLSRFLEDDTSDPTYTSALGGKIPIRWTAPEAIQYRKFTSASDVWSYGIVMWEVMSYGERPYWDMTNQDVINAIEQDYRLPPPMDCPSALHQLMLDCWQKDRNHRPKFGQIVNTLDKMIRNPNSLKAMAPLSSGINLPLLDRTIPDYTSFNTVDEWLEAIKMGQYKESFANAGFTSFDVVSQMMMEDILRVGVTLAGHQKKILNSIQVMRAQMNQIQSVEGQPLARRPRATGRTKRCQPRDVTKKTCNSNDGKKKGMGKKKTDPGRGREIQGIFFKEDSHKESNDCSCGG

[2] = target: T2, Ephrin type-B receptor 3 (Homo sapiens) (UniProt P54753); conditions: at 0.1 µM
T2 sequence (whole entry): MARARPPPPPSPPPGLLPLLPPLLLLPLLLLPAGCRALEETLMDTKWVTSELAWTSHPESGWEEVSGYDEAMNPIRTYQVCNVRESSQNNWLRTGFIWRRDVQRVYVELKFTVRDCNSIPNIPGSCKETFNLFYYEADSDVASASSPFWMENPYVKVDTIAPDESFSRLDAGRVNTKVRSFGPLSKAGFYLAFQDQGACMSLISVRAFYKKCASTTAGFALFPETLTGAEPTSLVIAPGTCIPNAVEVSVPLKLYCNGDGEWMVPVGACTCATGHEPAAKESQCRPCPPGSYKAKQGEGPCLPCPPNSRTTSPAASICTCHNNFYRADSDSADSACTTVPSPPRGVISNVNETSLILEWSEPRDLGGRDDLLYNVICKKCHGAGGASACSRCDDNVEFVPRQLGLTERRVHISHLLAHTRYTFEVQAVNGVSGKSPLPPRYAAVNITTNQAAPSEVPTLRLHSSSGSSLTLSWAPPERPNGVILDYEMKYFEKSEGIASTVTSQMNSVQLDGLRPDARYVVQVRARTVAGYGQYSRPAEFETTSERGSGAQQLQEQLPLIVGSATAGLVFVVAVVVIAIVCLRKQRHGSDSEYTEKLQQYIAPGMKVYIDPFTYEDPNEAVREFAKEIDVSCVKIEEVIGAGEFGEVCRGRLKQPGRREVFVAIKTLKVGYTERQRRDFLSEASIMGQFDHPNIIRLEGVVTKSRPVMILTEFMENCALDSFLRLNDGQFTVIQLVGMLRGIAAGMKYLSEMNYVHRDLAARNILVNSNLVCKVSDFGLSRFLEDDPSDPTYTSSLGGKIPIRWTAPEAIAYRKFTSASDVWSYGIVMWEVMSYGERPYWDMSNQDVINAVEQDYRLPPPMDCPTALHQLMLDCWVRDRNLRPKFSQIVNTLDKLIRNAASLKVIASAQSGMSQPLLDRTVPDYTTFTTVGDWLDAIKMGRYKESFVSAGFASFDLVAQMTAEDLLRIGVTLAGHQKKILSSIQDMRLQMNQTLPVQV

[3] = target: T2, Ephrin type-B receptor 3 (Homo sapiens); conditions: at 1 µM
[4] = target: T3, Ephrin type-B receptor 4 (Homo sapiens) (UniProt P54760); conditions: at 0.1 µM
T3 sequence (whole entry): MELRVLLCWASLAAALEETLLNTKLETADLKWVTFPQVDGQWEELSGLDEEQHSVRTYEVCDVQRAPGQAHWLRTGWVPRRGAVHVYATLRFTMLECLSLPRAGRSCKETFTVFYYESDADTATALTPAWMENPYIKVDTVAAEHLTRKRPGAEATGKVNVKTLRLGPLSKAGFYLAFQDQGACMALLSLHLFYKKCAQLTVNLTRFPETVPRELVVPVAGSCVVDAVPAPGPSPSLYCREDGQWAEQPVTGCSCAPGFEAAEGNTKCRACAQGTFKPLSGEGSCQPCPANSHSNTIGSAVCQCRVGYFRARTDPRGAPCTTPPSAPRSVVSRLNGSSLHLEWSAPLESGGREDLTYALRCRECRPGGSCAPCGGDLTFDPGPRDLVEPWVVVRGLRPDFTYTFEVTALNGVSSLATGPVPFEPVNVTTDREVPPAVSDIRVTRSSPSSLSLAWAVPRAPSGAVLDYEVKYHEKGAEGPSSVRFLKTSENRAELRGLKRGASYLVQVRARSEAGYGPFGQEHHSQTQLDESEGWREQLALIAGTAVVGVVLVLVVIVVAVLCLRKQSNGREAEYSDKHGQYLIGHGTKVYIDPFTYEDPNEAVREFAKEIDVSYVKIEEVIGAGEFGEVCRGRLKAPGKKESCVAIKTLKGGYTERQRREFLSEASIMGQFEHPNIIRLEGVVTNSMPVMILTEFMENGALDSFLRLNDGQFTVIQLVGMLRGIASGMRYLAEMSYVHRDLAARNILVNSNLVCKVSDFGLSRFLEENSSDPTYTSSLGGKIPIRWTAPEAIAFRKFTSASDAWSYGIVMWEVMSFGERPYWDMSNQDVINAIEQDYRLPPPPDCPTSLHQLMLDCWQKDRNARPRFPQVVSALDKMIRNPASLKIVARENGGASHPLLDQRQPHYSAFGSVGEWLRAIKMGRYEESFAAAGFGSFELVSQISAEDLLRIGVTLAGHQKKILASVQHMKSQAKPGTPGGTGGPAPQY

[5] = target: T3, Ephrin type-B receptor 4 (Homo sapiens); conditions: at 1 µM
[6] = target: Receptor tyrosine-protein kinase erbB-2 (Homo sapiens) (UniProt P04626); conditions: at 0.1 µM
[7] = target: Receptor tyrosine-protein kinase erbB-2 (Homo sapiens) (UniProt P04626); conditions: at 1 µM
[8] = target: Receptor tyrosine-protein kinase erbB-4 (Homo sapiens) (UniProt Q15303); conditions: at 0.1 µM
[9] = target: Receptor tyrosine-protein kinase erbB-4 (Homo sapiens) (UniProt Q15303); conditions: at 1 µM
[10] = target: Tyrosine-protein kinase Fer (Homo sapiens) (UniProt P16591); conditions: at 0.1 µM
[11] = target: Tyrosine-protein kinase Fer (Homo sapiens) (UniProt P16591); conditions: at 1 µM
[12] = target: Tyrosine-protein kinase Fes/Fps (Homo sapiens) (UniProt P07332); conditions: at 0.1 µM
[13] = target: Tyrosine-protein kinase Fes/Fps (Homo sapiens) (UniProt P07332); conditions: at 1 µM
[14] = target: Fibroblast growth factor receptor 1 (Homo sapiens) (UniProt P11362); conditions: at 0.1 µM
[15] = target: Fibroblast growth factor receptor 2 (Homo sapiens) (UniProt P21802); conditions: at 0.1 µM
[16] = target: Fibroblast growth factor receptor 2 (Homo sapiens) (UniProt P21802); conditions: at 1 µM
[17] = target: Fibroblast growth factor receptor 3 (Homo sapiens) (UniProt P22607); conditions: at 0.1 µM
[18] = target: Fibroblast growth factor receptor 3 (Homo sapiens) (UniProt P22607); conditions: at 1 µM
[19] = target: Fibroblast growth factor receptor 4 (Homo sapiens) (UniProt P22455); conditions: at 0.1 µM;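 note: values are mean percent inhibition of FGFR4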
[20] = target: Fibroblast growth factor receptor 1 (Homo sapiens) (UniProt P11362); conditions: at 1 µM

Chain of Fibroblast growth factor receptor 2 (Homo sapiens) (P21802 22-821 limits assumed): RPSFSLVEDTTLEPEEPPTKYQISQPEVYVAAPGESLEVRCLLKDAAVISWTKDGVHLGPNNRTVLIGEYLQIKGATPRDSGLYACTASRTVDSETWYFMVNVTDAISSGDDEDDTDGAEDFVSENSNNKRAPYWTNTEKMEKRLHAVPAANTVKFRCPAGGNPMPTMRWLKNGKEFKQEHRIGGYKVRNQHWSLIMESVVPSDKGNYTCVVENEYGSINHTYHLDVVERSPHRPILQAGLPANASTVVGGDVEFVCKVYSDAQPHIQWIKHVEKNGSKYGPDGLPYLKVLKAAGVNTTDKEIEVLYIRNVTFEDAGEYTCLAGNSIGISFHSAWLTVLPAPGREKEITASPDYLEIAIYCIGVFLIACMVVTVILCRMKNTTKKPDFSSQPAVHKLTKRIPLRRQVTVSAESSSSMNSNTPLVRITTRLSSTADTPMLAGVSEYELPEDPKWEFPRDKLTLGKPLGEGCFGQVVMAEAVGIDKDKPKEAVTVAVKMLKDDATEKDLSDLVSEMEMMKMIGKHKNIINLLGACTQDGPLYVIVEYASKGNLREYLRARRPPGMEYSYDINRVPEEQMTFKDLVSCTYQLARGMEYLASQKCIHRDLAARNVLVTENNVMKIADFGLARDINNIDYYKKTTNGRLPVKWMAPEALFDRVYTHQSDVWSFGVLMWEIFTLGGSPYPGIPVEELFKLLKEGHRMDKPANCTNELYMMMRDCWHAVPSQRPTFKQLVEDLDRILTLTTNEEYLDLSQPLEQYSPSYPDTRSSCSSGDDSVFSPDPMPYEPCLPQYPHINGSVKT
Chain of Fibroblast growth factor receptor 4 (Homo sapiens) (P22455 22-802 limits assumed): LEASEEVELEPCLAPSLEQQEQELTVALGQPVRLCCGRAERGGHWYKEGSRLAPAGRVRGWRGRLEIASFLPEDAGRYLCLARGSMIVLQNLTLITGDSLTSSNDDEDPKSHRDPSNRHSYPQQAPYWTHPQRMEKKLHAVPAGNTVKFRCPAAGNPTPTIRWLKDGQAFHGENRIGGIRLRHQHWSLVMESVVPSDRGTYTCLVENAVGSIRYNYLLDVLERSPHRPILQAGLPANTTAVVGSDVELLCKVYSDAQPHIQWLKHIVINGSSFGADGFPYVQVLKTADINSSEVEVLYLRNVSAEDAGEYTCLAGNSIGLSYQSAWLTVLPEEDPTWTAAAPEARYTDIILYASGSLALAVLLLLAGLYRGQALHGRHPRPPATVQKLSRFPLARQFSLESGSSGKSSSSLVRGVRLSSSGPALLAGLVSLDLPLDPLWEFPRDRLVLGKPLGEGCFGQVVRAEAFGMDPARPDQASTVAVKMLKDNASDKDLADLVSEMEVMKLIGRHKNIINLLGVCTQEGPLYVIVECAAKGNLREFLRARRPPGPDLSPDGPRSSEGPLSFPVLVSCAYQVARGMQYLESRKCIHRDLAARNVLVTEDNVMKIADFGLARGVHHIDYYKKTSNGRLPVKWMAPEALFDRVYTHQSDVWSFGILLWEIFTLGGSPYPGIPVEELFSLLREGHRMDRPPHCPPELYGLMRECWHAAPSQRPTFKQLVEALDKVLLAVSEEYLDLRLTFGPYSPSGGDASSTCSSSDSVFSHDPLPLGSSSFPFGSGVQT
Chain of Receptor tyrosine-protein kinase erbB-2 (Homo sapiens) (P04626 whole entry): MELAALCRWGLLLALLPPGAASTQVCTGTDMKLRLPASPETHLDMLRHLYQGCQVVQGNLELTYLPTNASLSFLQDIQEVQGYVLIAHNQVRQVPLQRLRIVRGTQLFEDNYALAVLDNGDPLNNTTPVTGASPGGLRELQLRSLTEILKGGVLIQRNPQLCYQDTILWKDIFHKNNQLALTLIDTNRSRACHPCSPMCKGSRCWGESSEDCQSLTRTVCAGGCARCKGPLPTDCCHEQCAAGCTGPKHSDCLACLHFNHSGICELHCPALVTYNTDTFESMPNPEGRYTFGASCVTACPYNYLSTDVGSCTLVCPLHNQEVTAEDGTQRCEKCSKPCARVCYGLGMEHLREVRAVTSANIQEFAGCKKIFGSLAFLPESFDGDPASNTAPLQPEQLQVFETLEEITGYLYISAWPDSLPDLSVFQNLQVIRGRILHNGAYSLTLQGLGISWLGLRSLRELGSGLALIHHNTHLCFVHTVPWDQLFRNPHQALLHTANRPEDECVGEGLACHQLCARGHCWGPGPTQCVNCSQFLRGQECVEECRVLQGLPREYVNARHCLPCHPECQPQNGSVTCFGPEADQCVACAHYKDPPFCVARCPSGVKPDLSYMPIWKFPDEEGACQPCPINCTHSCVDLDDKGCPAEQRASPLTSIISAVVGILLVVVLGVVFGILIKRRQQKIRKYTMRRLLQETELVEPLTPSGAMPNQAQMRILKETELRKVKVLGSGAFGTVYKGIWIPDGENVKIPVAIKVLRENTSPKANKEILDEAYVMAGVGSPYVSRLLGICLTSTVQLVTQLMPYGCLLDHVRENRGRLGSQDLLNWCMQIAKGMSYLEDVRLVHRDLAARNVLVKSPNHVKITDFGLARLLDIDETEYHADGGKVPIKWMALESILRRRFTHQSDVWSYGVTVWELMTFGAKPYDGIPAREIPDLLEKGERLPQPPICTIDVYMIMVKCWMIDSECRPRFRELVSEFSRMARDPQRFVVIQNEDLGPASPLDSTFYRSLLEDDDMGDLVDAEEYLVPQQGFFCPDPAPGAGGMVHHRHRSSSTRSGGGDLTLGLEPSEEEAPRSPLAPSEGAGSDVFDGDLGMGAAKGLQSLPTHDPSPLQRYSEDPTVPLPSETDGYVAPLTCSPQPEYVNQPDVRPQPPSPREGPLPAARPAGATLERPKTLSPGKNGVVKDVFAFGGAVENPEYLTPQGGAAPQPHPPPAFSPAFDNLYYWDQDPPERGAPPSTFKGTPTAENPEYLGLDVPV
Chain of Fibroblast growth factor receptor 3 (Homo sapiens) (P22607 23-806 limits assumed): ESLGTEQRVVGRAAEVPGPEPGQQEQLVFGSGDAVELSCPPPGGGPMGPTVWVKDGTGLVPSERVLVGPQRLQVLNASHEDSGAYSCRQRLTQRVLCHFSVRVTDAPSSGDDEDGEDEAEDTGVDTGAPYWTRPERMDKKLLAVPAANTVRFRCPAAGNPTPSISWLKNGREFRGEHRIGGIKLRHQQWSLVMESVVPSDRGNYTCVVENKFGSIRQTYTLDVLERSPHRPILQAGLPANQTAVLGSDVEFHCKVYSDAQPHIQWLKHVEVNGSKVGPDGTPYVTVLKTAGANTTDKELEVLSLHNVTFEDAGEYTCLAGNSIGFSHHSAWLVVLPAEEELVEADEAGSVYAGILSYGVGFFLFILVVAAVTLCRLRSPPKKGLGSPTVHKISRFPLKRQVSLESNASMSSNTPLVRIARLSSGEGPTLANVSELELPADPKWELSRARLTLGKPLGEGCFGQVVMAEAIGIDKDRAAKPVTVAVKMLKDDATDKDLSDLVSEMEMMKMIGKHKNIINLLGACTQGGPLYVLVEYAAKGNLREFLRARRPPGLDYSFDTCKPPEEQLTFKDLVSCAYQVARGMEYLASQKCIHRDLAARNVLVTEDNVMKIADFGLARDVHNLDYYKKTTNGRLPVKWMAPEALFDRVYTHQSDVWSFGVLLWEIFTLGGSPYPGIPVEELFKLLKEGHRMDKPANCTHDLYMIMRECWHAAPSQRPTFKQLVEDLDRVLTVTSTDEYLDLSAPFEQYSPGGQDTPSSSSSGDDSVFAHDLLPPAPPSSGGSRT
Chain of Tyrosine-protein kinase Fes/Fps (Homo sapiens) (P07332 whole entry): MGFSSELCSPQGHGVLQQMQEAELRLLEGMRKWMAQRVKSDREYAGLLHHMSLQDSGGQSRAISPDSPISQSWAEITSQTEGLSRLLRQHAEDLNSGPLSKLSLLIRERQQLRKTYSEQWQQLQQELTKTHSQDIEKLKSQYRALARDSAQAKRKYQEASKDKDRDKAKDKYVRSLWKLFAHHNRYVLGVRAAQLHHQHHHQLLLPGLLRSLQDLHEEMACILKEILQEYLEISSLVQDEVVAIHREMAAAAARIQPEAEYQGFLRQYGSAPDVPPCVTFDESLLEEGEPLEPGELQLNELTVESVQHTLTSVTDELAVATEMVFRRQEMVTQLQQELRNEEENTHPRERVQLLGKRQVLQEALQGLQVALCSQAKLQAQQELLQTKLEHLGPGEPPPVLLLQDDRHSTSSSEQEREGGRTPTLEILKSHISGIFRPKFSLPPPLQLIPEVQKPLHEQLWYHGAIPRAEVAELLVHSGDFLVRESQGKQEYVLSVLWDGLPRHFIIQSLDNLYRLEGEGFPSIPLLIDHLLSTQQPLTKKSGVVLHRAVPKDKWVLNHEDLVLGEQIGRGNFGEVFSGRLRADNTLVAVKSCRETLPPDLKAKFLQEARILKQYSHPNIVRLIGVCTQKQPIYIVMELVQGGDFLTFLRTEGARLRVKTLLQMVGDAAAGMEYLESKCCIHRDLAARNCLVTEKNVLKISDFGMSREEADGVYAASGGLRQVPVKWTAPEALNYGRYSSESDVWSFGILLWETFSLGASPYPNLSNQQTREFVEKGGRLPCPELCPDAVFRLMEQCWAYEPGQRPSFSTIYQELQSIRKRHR

Compound | inhibition [1] [%] | inhibition [2] [%] | inhibition [3] [%] | inhibition [4] [%] | inhibition [5] [%] | inhibition [6] [%] | inhibition [7] [%] | inhibition [8] [%] | inhibition [9] [%] | inhibition [10] [%] | inhibition [11] [%] | inhibition [12] [%] | inhibition [13] [%] | inhibition [14] [%] | inhibition [15] [%] | inhibition [16] [%] | inhibition [17] [%] | inhibition [18] [%] | inhibition [19] [%] | inhibition [20] [%]
Cc1cc(-c2ccccn2)cc(C)c1/C=C/c1cncc(-c2nn[nH]n2)c1 | 12.8 | 2.22 | 4.35 | 1.86 | 4.98 | -0.2 | 8.13 | 8.8 | 21.3 | -0.04 | 2.12 | 3.53 | 5.62 | 1.35 | 4.22 | 7.33 | 5.34 | 4.82 | 2.42 | –
C[C@@H](Oc1cc(-n2cnc3ccc(OCC4CCN(C)CC4)cc32)sc1C(N)=O)c1ccccc1C(F)(F)F | -1.46 | -3.13 | -1.08 | -1.38 | 0.52 | -0.64 | 0.08 | -5.11 | -0.34 | -2.09 | 4.43 | -1.88 | -1.98 | -9.02 | -3.05 | 7.56 | -0.95 | 0.66 | 0.86 | 13
NC(=O)c1sc(-n2cnc3ccccc32)cc1OCc1ccccc1Br | 10.9 | 4.52 | 6.83 | 1.58 | 3.37 | 0.61 | 3.64 | 3.34 | 9.23 | -0.27 | 3.22 | 2.73 | 4.01 | 6.09 | 5.8 | 4.79 | 5.69 | 4.87 | 1.18 | 6.22
Oc1cccc(-c2nc(-c3ccccc3)[nH]c2-c2ccncc2)c1 | 26.1 | 9.06 | 19.3 | 6.41 | 9.99 | 4.55 | 3.87 | 12.6 | 19.4 | 3.43 | 0.53 | 2.34 | 1.64 | 1.95 | 4 | 9.16 | 4.28 | 5.69 | 1.36 | 7.19
Cc1ccc2c(-c3ccnc(Nc4cccc(C(F)(F)F)c4)n3)c(-c3ccccc3)nn2n1 | 51.7 | 3.61 | 9.16 | 7.62 | 46.4 | 5.37 | 37.7 | 40.4 | 79 | -8.28 | 43.3 | 3.67 | 5.17 | 5.59 | 6.45 | 9.52 | 7.84 | 6.97 | 2.15 | 8.78
Cc1nc(-c2ccccc2)n2nc(NCCCN3CCOCC3)ncc12 | 7.29 | 2.93 | 3.76 | 1.32 | 4.69 | 1.95 | 5.51 | 5.53 | 11.3 | 1.34 | 2.98 | 2.16 | 3.03 | -1.62 | 3.94 | 11.8 | 6.35 | 4.45 | 6.31 | -3.57
CS(=O)(=O)CCNCc1nc(-c2ccc3ncnc(Nc4ccc(OCc5cccc(C(F)(F)F)c5)cc4)c3c2)cs1 | 6.37 | 2.8 | 3.98 | -1.44 | 2.09 | 4.71 | 4.32 | 6.42 | 25.6 | 3.78 | 6.92 | 1.48 | 3.22 | 2.15 | 6.08 | 5.8 | 4.91 | 4.35 | 4.89 | 4.98
